# Tests used:
# Test in all cases: DAPPL (digital affinity profiling via proximity ligation, sequencing); 10 mM Tris-HCl pH 7.5, 50 mM NaCl, 1 mM DTT, 4% glycerol, room temperature, 30 min; GST-TFs on glutathione beads, 16-mer random dsDNA library, 0.1% formaldehyde crosslink after washing; high values mean tight binding
# Settings in all cases: protein: recombinant; tags: N-terminal GST; dsDNA, one strand shown
# [1] = target: T1, FLI1 (Homo sapiens, UniProt Q01543 1-452)
# T1 sequence: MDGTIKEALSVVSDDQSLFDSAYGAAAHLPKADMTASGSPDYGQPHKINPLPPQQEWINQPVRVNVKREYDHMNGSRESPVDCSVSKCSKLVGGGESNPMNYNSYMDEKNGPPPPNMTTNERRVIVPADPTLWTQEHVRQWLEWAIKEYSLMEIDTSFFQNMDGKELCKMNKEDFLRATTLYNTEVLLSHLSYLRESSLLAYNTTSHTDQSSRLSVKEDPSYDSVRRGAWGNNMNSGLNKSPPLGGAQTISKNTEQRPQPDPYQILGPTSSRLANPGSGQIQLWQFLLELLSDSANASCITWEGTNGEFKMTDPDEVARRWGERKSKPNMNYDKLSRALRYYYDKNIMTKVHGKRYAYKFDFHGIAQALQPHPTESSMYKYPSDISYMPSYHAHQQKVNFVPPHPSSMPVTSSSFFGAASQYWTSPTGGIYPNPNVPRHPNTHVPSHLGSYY
# Method in brief: (§1)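 Pools were built from human transcription factors expressed in yeast as GST fusions, captured on glutathione beads and DNA-barcoded, along with a tag-only sample. Incubation with 200 nmole of a 16-mer random double-stranded DNA library lasted 30 min at room temperature in Tris/NaCl/DTT/glycerol buffer, and was followed by washing, 0.1% formaldehyde crosslinking, proximity ligation, PCR amplification and Illumina NextSeq500 sequencing. Binding signal is the quotient of each hexamer's read frequency for a factor and its frequency for the tag-only sample.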
# [2] = target: T2, ELK1 (Homo sapiens, UniProt P19419 1-428)
# T2 sequence: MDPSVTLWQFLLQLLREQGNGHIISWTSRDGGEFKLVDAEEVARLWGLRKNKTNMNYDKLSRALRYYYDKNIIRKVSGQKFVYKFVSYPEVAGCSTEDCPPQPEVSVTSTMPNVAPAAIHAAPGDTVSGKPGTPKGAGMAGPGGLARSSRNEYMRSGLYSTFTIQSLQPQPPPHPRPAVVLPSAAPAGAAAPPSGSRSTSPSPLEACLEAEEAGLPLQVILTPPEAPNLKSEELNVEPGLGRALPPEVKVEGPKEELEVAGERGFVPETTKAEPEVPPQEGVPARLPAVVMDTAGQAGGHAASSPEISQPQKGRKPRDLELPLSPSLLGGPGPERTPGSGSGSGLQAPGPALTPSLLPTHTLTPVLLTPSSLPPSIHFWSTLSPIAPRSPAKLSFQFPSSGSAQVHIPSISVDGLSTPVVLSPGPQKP
# Method in brief: as §1
# [3] = target: T3, GABPA (Homo sapiens, UniProt Q06546 1-454)
# T3 sequence: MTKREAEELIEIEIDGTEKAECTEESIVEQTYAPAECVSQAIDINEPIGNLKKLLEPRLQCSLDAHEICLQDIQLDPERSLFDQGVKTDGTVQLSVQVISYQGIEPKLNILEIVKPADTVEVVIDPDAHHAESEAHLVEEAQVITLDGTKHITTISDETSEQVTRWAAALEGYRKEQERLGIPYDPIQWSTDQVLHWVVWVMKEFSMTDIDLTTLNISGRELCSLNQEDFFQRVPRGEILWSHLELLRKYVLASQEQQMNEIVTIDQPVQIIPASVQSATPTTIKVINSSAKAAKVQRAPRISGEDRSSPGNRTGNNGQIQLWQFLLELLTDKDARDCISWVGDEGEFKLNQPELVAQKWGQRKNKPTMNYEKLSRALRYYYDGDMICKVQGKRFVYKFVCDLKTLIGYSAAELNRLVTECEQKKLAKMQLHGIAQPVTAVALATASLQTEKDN
# Method in brief: as §1
# [4] = target: T4, ERG (Homo sapiens, UniProt P11308 1-479)
# T4 sequence: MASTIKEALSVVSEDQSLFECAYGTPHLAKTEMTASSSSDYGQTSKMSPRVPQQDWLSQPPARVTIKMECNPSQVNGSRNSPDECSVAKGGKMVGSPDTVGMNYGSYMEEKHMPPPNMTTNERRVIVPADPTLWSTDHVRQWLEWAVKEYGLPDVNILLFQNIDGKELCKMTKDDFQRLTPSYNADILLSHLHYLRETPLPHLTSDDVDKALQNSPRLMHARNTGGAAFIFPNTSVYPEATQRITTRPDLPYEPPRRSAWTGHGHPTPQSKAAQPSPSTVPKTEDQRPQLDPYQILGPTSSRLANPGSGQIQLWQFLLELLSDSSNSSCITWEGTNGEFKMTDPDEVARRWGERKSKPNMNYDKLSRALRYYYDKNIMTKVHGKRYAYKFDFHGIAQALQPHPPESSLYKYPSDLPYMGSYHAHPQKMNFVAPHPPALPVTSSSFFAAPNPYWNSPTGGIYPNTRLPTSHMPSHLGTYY
# Method in brief: as §1
# [5] = target: ELF1 (Homo sapiens, UniProt P32519 1-619)
# Sequence of ELF1 (P32519 whole entry): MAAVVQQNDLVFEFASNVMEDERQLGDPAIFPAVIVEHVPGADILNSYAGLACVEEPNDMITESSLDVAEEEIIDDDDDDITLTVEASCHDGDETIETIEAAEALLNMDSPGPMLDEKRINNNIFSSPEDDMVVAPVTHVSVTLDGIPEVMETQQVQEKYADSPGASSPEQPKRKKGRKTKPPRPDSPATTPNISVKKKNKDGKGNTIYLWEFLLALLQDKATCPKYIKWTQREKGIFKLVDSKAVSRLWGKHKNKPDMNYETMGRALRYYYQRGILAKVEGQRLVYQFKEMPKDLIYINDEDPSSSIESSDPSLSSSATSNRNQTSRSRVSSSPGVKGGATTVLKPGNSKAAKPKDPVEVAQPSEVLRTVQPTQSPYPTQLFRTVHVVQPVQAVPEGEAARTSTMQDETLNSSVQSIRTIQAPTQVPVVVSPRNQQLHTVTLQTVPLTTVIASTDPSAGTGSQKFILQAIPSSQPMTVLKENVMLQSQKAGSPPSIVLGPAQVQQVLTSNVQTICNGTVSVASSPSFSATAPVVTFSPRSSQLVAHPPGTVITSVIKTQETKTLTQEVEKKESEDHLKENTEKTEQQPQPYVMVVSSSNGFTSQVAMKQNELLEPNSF
# Method in brief: as §1
# [6] = target: T5, EHF (Homo sapiens, UniProt Q9NZC4 1-300)
# T5 sequence: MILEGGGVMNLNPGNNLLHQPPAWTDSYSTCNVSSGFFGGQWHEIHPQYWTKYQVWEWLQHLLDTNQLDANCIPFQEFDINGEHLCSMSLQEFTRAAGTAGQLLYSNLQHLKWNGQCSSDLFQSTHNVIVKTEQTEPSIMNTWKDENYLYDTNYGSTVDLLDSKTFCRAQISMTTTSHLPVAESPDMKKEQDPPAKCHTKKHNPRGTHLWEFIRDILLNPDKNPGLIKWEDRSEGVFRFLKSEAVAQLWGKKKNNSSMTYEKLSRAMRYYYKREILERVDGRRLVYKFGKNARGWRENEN
# Method in brief: as §1
# [7] = target: SPI1 (Homo sapiens, UniProt P17947 1-270)
# Method in brief: as §1
# [8] = target: SPIB (Homo sapiens, UniProt Q01892 1-262)
# Sequence of SPIB (Q01892 whole entry): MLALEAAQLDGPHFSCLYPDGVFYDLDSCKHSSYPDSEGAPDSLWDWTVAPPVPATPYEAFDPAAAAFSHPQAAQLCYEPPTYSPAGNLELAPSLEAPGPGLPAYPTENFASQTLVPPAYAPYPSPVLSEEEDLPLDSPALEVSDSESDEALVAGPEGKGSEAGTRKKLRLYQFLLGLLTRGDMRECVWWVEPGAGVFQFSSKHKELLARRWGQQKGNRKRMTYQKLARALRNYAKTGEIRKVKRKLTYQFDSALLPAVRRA
# Method in brief: as §1
# [9] = target: T6, ELK3 (Homo sapiens, UniProt P41970 1-407)
# T6 sequence: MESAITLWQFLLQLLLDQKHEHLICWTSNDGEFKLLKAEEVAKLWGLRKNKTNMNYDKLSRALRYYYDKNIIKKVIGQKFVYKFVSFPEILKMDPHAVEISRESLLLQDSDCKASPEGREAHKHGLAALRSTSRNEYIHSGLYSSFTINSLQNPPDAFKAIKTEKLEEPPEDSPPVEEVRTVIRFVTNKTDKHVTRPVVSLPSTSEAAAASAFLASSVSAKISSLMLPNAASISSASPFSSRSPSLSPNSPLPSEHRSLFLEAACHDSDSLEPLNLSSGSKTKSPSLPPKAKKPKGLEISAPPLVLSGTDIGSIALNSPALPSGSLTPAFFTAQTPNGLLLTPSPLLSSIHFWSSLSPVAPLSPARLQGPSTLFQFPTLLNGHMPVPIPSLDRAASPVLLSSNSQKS
# Method in brief: as §1
sequence,measurement,setting,value
TGTTTG,binding signal,[1],"1.52 fold enrichment (6-mer frequency, TF over GST control)"
same,binding signal,[2],"1.31 fold enrichment (6-mer frequency, TF over GST control)"
same,binding signal,[3],"1.32 fold enrichment (6-mer frequency, TF over GST control)"
same,binding signal,[4],"1.27 fold enrichment (6-mer frequency, TF over GST control)"
same,binding signal,[5],"1.22 fold enrichment (6-mer frequency, TF over GST control)"
same,binding signal,[6],"1.31 fold enrichment (6-mer frequency, TF over GST control)"
same,binding signal,[7],"1.29 fold enrichment (6-mer frequency, TF over GST control)"
same,binding signal,[8],"1.42 fold enrichment (6-mer frequency, TF over GST control)"
same,binding signal,[9],"1.29 fold enrichment (6-mer frequency, TF over GST control)"
